Screening results (PubChem BioAssay)
The entries come from a sample that favours hits as a whole.
CHX counter = counter-screen hit for Shiga toxin inhibitors, cycloheximide | max response, % | cell reporter, cycloheximide protein synthesis inhibition counterscreen | AID 2314 | 12% of 300,000 active; in the data active = max response mostly above about 13%, no sharp cut-off; inactive = mostly below about 14%; also: read at 38.3 µM for the half of the compounds with a filed dose; 0% is about no effect
FBPA Giardia inh = inhibitors of Giardia lamblia fructose-1,6-bisphosphate aldolase; A8B2U2; purified Giardia FBPA; Potency, µM (series often up to 59.6 µM), without a hit: at the top dose activity, negative = inhibition, most hits filed as inhibitors; 0.71% of 290,000 active; also: potency is read from the fitted curve at half-maximal effect; % is scaled to controls: 0 for no effect and ±100 for the full control effect; nearly all actives have a fitted effect of over 55% in size
Target sequence (A8B2U2 whole entry, looked up): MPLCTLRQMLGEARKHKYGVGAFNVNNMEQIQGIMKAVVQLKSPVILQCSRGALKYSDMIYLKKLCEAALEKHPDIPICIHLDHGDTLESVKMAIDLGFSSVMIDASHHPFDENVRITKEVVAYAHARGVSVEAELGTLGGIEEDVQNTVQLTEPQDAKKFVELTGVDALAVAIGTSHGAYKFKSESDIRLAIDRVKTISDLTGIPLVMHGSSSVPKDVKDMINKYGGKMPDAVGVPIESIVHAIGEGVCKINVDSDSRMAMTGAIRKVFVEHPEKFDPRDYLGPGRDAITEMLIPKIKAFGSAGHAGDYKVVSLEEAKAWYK
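40 nM FBPA preincubated 10 min at RT with compound (up to 57.5 uM final), then substrate plus GAPDH/TPI/NAD/arsenate coupling and diaphorase/resazurin added. Fluorescence read after 20 min at RT, 525/598 nm.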
Tb PYK inh = T. brucei pyruvate kinase inhibition; Q57TT1; TbPYK enzyme, Kinase-Glo Plus ATP luminescence, 45 min; Potency, µM (doses to about 76.8 µM), for the others: at the top dose activity, negative = inhibition, actives largely listed as inhibitors; 0.12% of 410,000 active; also: potency is read from the fitted curve at half-maximal effect; % is scaled to controls: 0 for no effect and ±100 for the full control effect; nearly all actives have a fitted effect of over 50% in size
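Quantitative HTS: titrated library compounds versus trypanosomal pyruvate kinase in TEA buffer (pH 7.2) containing KCl, MgCl2, BSA and Tween-20. Reactions were initiated with ADP, 130 uM final. Kinase-Glo Plus luminescence was read after 45 min at RT.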
LmPK inh = blocks Leishmania mexicana pyruvate kinase activity; Q27686; purified LmPK, Kinase-Glo ATP luminescence, 1 h; Potency, µM (highest dose often 57.5 µM), inactives show at the top dose activity change, negative = inhibition, actives largely listed as inhibitors; 0.37% of 290,000 active; AID 1721; also: potency is read from the fitted curve at half-maximal effect; % is scaled to controls: 0 for no effect and ±100 for the full control effect
Target sequence (Q27686 whole entry, looked up): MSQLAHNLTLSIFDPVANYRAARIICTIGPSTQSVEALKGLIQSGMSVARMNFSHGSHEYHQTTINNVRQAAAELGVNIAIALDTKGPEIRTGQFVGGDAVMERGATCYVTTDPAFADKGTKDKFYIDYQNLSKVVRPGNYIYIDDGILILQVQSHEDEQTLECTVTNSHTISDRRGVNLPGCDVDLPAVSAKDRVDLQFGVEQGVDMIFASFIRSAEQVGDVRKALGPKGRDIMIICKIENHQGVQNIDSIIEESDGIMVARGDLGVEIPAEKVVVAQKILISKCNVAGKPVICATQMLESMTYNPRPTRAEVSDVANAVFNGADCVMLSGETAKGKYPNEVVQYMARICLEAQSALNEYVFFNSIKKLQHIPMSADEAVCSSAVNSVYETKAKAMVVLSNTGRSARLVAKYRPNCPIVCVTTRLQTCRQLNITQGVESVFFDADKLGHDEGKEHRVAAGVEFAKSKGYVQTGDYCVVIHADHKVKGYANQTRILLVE
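Pyruvate kinase activity monitored as ATP production (luciferase luminescence). Conditions: 0.1 nM enzyme, 0.5 mM PEP, 0.1 mM ADP, 1 h, RT; normalized against uninhibited and no-enzyme wells.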
Shiga toxin inh = inhibitors of Shiga toxin in Vero cells. AID 2315. 9.2% of 290,000 active. inhibition, % at 38.7 µM. Vero cells, Shiga toxin protein synthesis inhibition reporter; in the data active = inhibition mostly above about 28%, no sharp cut-off; inactive = mostly below about 43%; also: 0% is about no effect
RE007 growth inh = less growth of the S. pombe RE007 Vpr strain; Potency, µM (series often up to 92.2 µM), inactives show top-dose activity change, negative = less growth, hits mostly inhibitors; S. pombe RE007 Vpr strain, BacTiter-Glo ATP luminescence, 24 h; 0.21% of 360,000 active; active = well fitted falling curve with a large enough effect; inconclusive = small, poorly fitted or top-dose-only effect; inactive = no such curve, though single readings can be large or run the other way; also: potency is read from the fitted curve at half-maximal effect; % is scaled to controls: 0 for no effect and ±100 for the full control effect; nearly all actives have a fitted effect of over 50% in size
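Fission yeast RE007 carrying one integrated HIV-1 vpr copy, seeded at OD 0.01 in PMG+AL medium with 23 nL pinned compound. Grown 24 h at 30 degrees; viability read by BacTiter-Glo luminescence after 5 min.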
The depositor's hits bear a star; ? = inconclusive; nt = no result given; + = active, no number; [ ] = dose if it differs, or a comment. Unless noted, calls follow the shape of the dose curve; as a rule, active = well fitted curve in the direction sought with a large enough effect; inconclusive = small, poorly fitted or top-dose-only effect, or another doubt; inactive = no such curve, though single readings can be large; an effect the other way counts as inactive or inconclusive.

SMILES | CHX counter | FBPA Giardia inh | Tb PYK inh | LmPK inh | Shiga toxin inh | RE007 growth inh
O=C1CCC(=O)N1OCCCOc1ccc(Br)cc1Cl | 29.5* | 0.4% | -2.0% | 1.9% | 17.8 | -10.7%
O=C(/C=C/c1ccc2c(c1)OCO2)c1ccc(F)cc1 | 41.5* | -3.0% | -4.9% | ? | 77.6* | -9.7%
COCCNC(=O)c1cc(Sc2ccc(F)cc2F)nc2ccccc12 | nt | nt | -2.7% | nt | nt | nt
CCN(CC)CCN1C(=O)C(O)=C(C(=O)c2cccs2)C1c1ccc(C)o1 (centres undefined) | 21.9* | -25.5% | -11.5% | 2.8% | 27.0* | 0.0%
C/C(CC(=O)Nc1cc(C)cc(C)c1)=N\NC(=O)c1ccccn1 | 37.1* | 0.1% | -0.4% | -3.2% | 43.2* | -7.2%
CCSc1nnc(NC(=O)c2ccco2)s1 | 22.7* | -6.2% | -10.0% | -11.2% | 27.1* | -29.7%
Cc1cccc(CSc2nc3c(c(=O)[nH]2)C(c2cccc(O)c2)CC(=O)N3)c1 (centres undefined) | nt | nt | -6.7% | nt | nt | nt
CCn1c(SCC(=O)Nc2ccc3c(c2)OCO3)nc2c1c(=O)n(C)c(=O)n2C | 11.7 | 2.5% | -4.7% | 0.9% | -2.8 | 0.5%
COc1cc2c(cc1NC(=O)c1cccc(F)c1)CCCC2 | 35.9* | -4.5% | -4.3% | 1.7% | 67.3* | nt
COC(=O)Cc1n[nH]c(=O)c2ccccc12 | -4.6 | 4.3% | -3.2% | -1.5% | -26.1 | -9.1%
CCCc1cc(=O)[nH]c(SCC(=O)c2[nH]c(C)c(C(=O)OCC)c2C)n1 | -3.2 | 0.6% | -0.4% | -7.4% | 31.9 | 11.7%
Cc1cc(N/C=C2\CCCCC2=O)no1 | 16.1* | -9.0% | 0.8% | -10.5% | 38.4 | 12.3%
O=C(NC1CCCCC1)N(Cc1nc2ccccc2c(=O)[nH]1)C1CCCCC1 | 25.0* | -6.3% | 2.4% | -0.7% | 65.2* | 1.7%
O=C(Nc1ccccc1C(F)(F)F)c1cc2ccccn2n1 | nt | nt | -1.1% | nt | nt | nt
CCSc1nnc(NC(=O)C2Cc3ccccc3CN2S(=O)(=O)CC)s1 (centres undefined) | 30.3* | 9.7% | 1.3% | 2.5% | 29.9 | 2.1%
Cc1ccc(NC(=O)COc2ccccc2CNC(C)(C)CC(C)(C)C)cc1 | -0.5 | 6.2% | -9.9% | -0.6% | -11.0 | -12.6%
Cc1cccc(N2CCN(C(=O)Cc3ccccc3[N+](=O)[O-])CC2)c1C | 26.9* | -7.4% | 3.5% | -1.3% | 24.3 | 5.6%
COc1ccc(OC)c(-n2c(-c3cc(-c4ccco4)[nH]n3)n[nH]c2=S)c1 | 6.5 | 0.1% | 3.16µM* | 4.6% | -0.4 | 8.4%
COC(=O)C1=C(C)NC(C)=C(C(=O)OC(C)(C)CN(C)CCC(c2ccccc2)c2ccccc2)C1c1cccc([N+](=O)[O-])c1 (centres undefined) | nt | nt | -6.6% | nt | nt | nt
Cc1ccc(NC(=O)/C=C\C(=O)O)c([N+](=O)[O-])c1 | 11.9 | 6.2% | 3.2% | -1.4% | -4.4 | -15.9%
CCOc1ccc2nc(NC(=O)Cn3[nH]c(=O)c4ccccc4c3=O)sc2c1 | 40.6* | -16.9% | -15.6% | -5.1% | 53.5* | -15.3%
C/C(CC(=O)Nc1ccc2c(c1)OCO2)=N\NC(=O)c1ccc(N)cc1 | 22.0* | -13.5% | -4.2% | -4.5% | 52.8* | 6.7%
Cc1cccc(-c2cc(C(=O)N3CCCc4ccccc43)c3ccccc3n2)c1 | 22.3* | 5.0% | -9.8% | 3.9% | 7.3 | -7.2%
Cc1cccc(N2CCN(C(=O)C3CCN(S(=O)(=O)c4cccs4)CC3)CC2)c1C | nt | nt | -0.3% | nt | nt | nt
N/C(CCS(=O)(=O)c1ccc(Cl)cc1)=N\OC(=O)c1ccccc1Cl | 2.9 | 2.5% | -1.9% | 2.2% | -2.5 | 5.1%
SMILES | CHX counter | FBPA Giardia inh | Tb PYK inh | LmPK inh | Shiga toxin inh | RE007 growth inh
O=C(NCc1ccco1)C(c1ccco1)N(Cc1cccs1)C(=O)Cn1nnc2ccccc21 (centres undefined) | 19.1* | -5.2% | -12.1% | 6.3% | 51.5* | 5.3%
CC(C)c1ccc(NC(=O)c2cccnc2)cc1 | 22.5* | -11.5% | -4.3% | -5.7% | 73.6 | -14.3%
O=C(Nc1cccc2cccnc12)c1ccc2c(c1)OCCO2 | 66.9* | 0.4% | 3.9% | -3.6% | 114.8* | -24.0%
Clc1ccc(CSc2ccc(-c3ccco3)nn2)cc1 | 23.4* | 0.3% | -4.1% | -0.5% | 125.6* | -7.6%
Cc1cc(NC(=O)COc2cccc(C)c2C)no1 | 27.6* | 2.4% | -3.5% | -0.2% | 59.7* | 3.0%
COc1ccc(CNC(=O)CC23CC4CC(CC(C4)C2)C3)cc1 | -1.8 | 13.5% | -7.8% | 4.2% | 14.8 | 1.4%
O=C(O)Cc1coc2cc3c(cc12)CCC3 | -1.5 | 7.1% | -2.2% | 2.1% | -7.3 | 12.1%
COc1ccc(-n2nc(C(=O)NCC(=O)N3CCN(c4ccccc4)CC3)c3ccccc3c2=O)c(OC)c1 | 16.3 | 1.9% | 0.2% | -3.1% | 36.8 | -4.2%
CCC(=O)Nc1cccc2cccnc12 | 5.0 | -5.5% | 1.7% | -0.2% | 26.8 | -5.5%
Cc1ccc2c(CC(=O)Nc3nc(C)cs3)coc2c1 | 20.4* | -7.9% | -19.0% | 3.1% | 46.5 | -14.4%
NC(=O)N/N=C/c1cn(-c2ccccc2)nc1-c1cccs1 | 36.4* | -3.4% | -3.9% | -22.0% | 51.4* | ?
O=C(CN1C(=O)c2cccnc2Oc2ccc(Cl)cc21)NCCCN1CCCCC1 | nt | nt | 3.0%[15.4 µM] | nt | nt | nt
Cc1ccc(-c2csc(NC(=O)CSC3=NCCS3)n2)cc1 | 49.8* | -17.9% | nt | 0.4% | 69.1* | -2.9%[3.69 µM]
O=C(Nc1ccc2[nH]c3c(c2c1)CCCC3)c1ccco1 | 13.7* | ? | -0.7% | 0.3% | 42.0* | ?
Cc1ccc(CN2C(=O)c3ccccc3Sc3ccc(C(=O)NCc4ccco4)cc32)cc1 | nt | nt | 2.9% | nt | nt | nt
O=C(c1ccc(C(F)(F)F)cc1)N1CCC(c2noc(-c3ccc(S(=O)(=O)N4CCCC4)cc3)n2)CC1 | nt | nt | 0.9% | nt | nt | nt
O=C(NCC1CCCO1)c1cc(-c2ccc(F)cc2)no1 (centres undefined) | 44.7* | nt | -4.5% | -7.2% | 96.5* | -0.4%
CCOC(=O)C1(Cc2cccc(F)c2)CCN(C(=O)c2ccoc2C)CC1 | 11.6* | -1.9% | -1.6% | 0.7% | 9.7 | 5.6%
Cc1cccc(C)c1NC(=O)c1csc2c1CCCC2 | nt | nt | -9.4% | nt | nt | nt
Nc1ccccc1N=Cc1c(O)n(CCC2=CCCCC2)c(=O)[nH]c1=O | 61.6* | -2.0% | 1.7% | 5.9% | 179.7* | -7.3%
CN(C(=O)c1cncc(Br)c1)C1C2CC3CC(C2)CC1C3 (centres undefined) | 19.3* | 13.0% | -13.5% | -5.5% | 25.3 | -2.4%
O=C(NCc1ccco1)/C(=C/c1ccc(C(F)(F)F)cc1)c1nc2ccccc2[nH]1 | 59.3* | -29.7% | 0.9% | 3.9% | 11.9* | 0.9%
CCOc1ncccc1C(=O)Nc1nc(C(C)(C)C)cs1 | 20.1 | -9.5% | 1.2% | -10.8% | 32.3 | -7.8%
Cc1c(C)n(Cc2ccccc2)c2ccc(C(=O)NC(C)c3ccccc3)cc12 (centres undefined) | nt | nt | -2.6%[15.4 µM] | nt | nt | nt
CC(C)NC(=O)C1C(c2ccc(C(F)(F)F)cc2)=Nc2ccccc2N1C(=O)c1cc2ccccc2[nH]1 (centres undefined) | nt | nt | nt | nt | nt | -8.4%
CCCCn1c(NCc2cc(Br)ccc2O)nc2ccccc21 | nt | nt | -2.3% | nt | nt | nt
CC(=O)CC1OC(=O)C(Br)=C1NCc1ccccc1 (centres undefined) | 21.9* | -4.1% | -24.0% | 1.6% | 28.5 | ?
